Test results from PubChem BioAssay (Tox21).
Results filed as inconclusive are left out. Where a call stands in place of a potency, no number is given. The source made the active and inactive calls. Unless noted, calls follow the shape of the dose curve; as a rule, active = well fitted curve in the direction sought with a large enough effect in the repeat runs; inconclusive = weak or mixed curves; inactive = no such curve, though single readings can be large; an effect the other way counts as inactive or inconclusive.

Assays:
[1] = qHTS assay to identify small molecule antagonists of the glucocorticoid receptor (GR) signaling pathway - cell viability counter screen (AID 720693); also: nearly all actives have a fitted effect of over 55% in size
[2] = qHTS assay for identifying genotoxic compounds that show differential cytotoxicity against isogenic chicken DT40 cell lines with known DNA damage response pathways - wild type cell line (AID 743012); also: nearly all actives have a fitted effect of over 60% in size; also: potency is read from the fitted curve at half-maximal effect
In short: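 CellTiter-Glo luminescence readout of viability in wild type DT40 cells after 40 h compound exposure at 37 C/5% CO2; 300 cells/well; reagent incubated 30 min at room temperature before reading.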

[3] = qHTS assay for identifying genotoxic compounds that show differential cytotoxicity against isogenic chicken DT40 cell lines with known DNA damage response pathways - Rev3 mutant cell line (AID 743014); also: nearly all actives have a fitted effect of over 55% in size; also: potency is read from the fitted curve at half-maximal effect
[4] = qHTS assay for identifying genotoxic compounds that show differential cytotoxicity against isogenic chicken DT40 cell lines with known DNA damage response pathways - Rad54/Ku70 mutant cell line (AID 743015); also: nearly all actives have a fitted effect of over 60% in size; also: potency is read from the fitted curve at half-maximal effect
[5] = qHTS assay to identify small molecule antagonists of the androgen receptor (AR) signaling pathway - cell viability counter screen (AID 743033; also: nearly all actives have a fitted effect of over 45% in size)
[6] = qHTS assay to identify small molecule antagonists of the androgen receptor (AR) signaling pathway using the MDA cell line - cell viability counter screen (AID 743041; also: nearly all actives have a fitted effect of over 45% in size)
In short: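 Cytotoxicity counter screen: MDA-kb2 AR-luc cells, compound + R1881, 16 h, 37C, 0% CO2; CellTiter-Fluor added at 15.5 h, fluorescence read after 30 min.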

[7] = qHTS assay to identify small molecule antagonists of the thyroid receptor (TR) signaling pathway - cell viability counter screen (AID 743064); also: nearly all actives have a fitted effect of over 50% in size
In short: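 Viability of T3-stimulated (1 nM final) GH3.TRE-Luc cells is measured by CellTiter-Fluor fluorescence after 23.5 h compound exposure at 37 °C plus 30 min reagent incubation.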

[8] = qHTS assay to identify small molecule antagonists of the thyroid receptor (TR) signaling pathway (AID 743065); also: series mostly up to about 70 µM; nearly all actives have a fitted effect of over 55% in size
In short: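 GH3.TRE-Luc rat pituitary cells (two TREs driving luciferase) were dosed with compound, then stimulated with 1 nM T3 (final) for 23.5 h at 37 C. ONE-Glo luminescence was the read-out, with CellTiter-Fluor fluorescence as the cytotoxicity counter-screen.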

[9] = test system: thyroid hormone receptor (rat, GH3 cells); assay: qHTS assay to identify small molecule agonists of the thyroid receptor (TR) signaling pathway (AID 743066; calls by dose curve)
[10] = molecular target: Estrogen receptor (Homo sapiens) (UniProt P03372); assay: qHTS assay to identify small molecule antagonists of the estrogen receptor alpha (ER-alpha) signaling pathway (AID 743069; active = well fitted curve in the direction sought with a large enough effect in the signal ratio in the repeat runs, not every such curve was filed as active; the % refers to the signal ratio)
Estrogen receptor (Homo sapiens), sequence (P03372 whole entry, looked up): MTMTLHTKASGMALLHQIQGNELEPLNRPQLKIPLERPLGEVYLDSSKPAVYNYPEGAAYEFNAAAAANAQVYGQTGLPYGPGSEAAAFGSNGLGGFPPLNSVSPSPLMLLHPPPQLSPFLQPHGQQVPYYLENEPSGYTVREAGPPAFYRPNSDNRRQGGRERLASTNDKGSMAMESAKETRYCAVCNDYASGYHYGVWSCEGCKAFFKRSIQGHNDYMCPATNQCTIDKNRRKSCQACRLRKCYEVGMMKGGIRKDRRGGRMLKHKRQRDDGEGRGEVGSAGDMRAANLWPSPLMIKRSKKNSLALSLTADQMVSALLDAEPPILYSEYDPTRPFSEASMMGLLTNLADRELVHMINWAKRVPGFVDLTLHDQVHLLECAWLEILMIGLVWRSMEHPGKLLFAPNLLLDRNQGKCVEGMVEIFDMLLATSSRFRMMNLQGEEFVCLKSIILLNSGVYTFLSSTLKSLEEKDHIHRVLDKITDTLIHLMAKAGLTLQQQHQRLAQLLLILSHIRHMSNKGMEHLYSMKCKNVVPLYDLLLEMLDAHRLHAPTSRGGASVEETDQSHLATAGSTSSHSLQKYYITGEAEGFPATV
In short: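 Beta-lactamase FRET fluorescence is read after 2 hr at room temperature with LiveBLAzer B/G substrate. Before that, ER-alpha-bla HEK293 cells sit 4 hr after plating, then receive compound plus 17beta-estradiol and incubate 18 hr at 37C.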

[11] = qHTS assay to identify small molecule antagonists of the estrogen receptor alpha (ER-alpha) signaling pathway - cell viability counter screen (AID 743074; calls by dose curve;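 also: HEK293 cells carrying ER-alpha-UAS-bla reporter stimulated with 17beta-estradiol; nearly all actives have a fitted effect of over 45% in size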)
[12] = molecular target: Estrogen receptor (Homo sapiens) (UniProt P03372); assay: qHTS assay to identify small molecule agonists of the estrogen receptor alpha (ER-alpha) signaling pathway (AID 743075; calls by dose curve;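 also: HEK293 GripTite cells with ER-alpha and UAS-driven beta-lactamase reporter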)
[13] = molecular target: Estrogen receptor (Homo sapiens) (UniProt P03372); assay: qHTS assay to identify small molecule agonists of the estrogen receptor alpha (ER-alpha) signaling pathway using the BG1 cell line (AID 743079); also: nearly all actives have a fitted effect of over 20% in size; also: potency is read from the fitted curve at half-maximal effect
[14] = qHTS assay to identify small molecule antagonists of the estrogen receptor alpha (ER-alpha) signaling pathway using the BG1 cell line (AID 743080; calls by dose curve;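 also: BG1 cells stimulated with 17beta-estradiol alongside compound; series mostly up to about 70 µM; nearly all actives have a fitted effect of over 25% in size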)
In short: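 Endogenous full-length ER-alpha in BG1-Luc-4E2 cells drives a stably integrated 4×ERE luciferase gene; compounds were tested against 17beta-estradiol over 21.5 h, with luminescence and multiplexed viability fluorescence recorded.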

[15] = qHTS assay to identify small molecule antagonists of the estrogen receptor alpha (ER-alpha) signaling pathway using the BG1 cell line - cell viability counter screen (AID 743081);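 also: compound given together with 17beta-estradiol as the ER stimulus; series mostly up to about 70 µM; nearly all actives have a fitted effect of over 45% in size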
Aromatase (Homo sapiens) = Aromatase (Homo sapiens) (UniProt P11511); assay: qHTS assay to identify aromatase inhibitors (AID 743083); also: series mostly up to about 70 µM; nearly all actives have a fitted effect of over 55% in size
Aromatase (Homo sapiens), sequence (P11511 whole entry, looked up): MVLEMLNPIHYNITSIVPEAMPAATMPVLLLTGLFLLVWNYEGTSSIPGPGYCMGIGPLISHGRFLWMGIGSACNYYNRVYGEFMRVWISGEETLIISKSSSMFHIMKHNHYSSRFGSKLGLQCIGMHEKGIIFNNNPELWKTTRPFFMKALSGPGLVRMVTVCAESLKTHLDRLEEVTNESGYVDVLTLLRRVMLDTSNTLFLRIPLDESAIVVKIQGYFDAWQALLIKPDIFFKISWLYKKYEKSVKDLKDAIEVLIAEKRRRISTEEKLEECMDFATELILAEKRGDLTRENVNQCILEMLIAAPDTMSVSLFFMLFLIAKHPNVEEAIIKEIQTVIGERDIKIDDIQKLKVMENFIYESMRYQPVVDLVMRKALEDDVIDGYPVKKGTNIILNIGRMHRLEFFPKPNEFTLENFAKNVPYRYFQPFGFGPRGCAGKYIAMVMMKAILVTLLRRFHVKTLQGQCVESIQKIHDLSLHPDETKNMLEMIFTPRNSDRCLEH

[16] = molecular target: Androgen receptor (Homo sapiens) (UniProt P10275); assay: qHTS assay to identify small molecule antagonists of the androgen receptor (AR) signaling pathway (AID 743035; active = well fitted inhibition curve with a large enough effect in the signal ratio in the repeat runs, not every such curve was filed as active; the % refers to the signal ratio)
Androgen receptor (Homo sapiens), sequence (P10275 whole entry, looked up): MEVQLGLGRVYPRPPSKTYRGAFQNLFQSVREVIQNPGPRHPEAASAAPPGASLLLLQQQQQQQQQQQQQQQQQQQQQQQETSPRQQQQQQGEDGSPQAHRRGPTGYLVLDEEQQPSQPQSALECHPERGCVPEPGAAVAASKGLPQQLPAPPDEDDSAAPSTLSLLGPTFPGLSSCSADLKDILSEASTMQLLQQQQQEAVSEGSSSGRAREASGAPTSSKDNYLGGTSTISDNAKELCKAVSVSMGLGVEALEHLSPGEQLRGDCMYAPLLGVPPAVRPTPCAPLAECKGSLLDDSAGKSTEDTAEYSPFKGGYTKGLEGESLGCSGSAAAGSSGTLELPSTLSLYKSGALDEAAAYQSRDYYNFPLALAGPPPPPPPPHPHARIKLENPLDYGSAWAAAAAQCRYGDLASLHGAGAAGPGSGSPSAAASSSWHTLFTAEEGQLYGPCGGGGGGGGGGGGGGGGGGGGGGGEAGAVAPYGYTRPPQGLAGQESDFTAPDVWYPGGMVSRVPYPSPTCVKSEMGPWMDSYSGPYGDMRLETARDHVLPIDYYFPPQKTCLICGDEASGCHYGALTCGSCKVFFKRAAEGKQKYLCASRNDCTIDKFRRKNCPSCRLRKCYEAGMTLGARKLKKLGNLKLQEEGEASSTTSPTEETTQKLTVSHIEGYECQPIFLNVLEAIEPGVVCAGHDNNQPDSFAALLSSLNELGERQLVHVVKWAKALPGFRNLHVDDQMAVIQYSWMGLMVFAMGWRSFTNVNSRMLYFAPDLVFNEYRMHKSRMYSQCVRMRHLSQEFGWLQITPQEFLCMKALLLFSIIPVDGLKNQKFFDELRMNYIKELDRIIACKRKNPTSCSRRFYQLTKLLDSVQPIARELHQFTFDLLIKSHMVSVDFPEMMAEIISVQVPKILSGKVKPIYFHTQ
In short: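 AR-bla HEK293 reporter cells; 4 h settle at 37C/5% CO2; compound + R1881 agonist, 16 h at 37C; LiveBLAzer B/G FRET substrate 2 h RT; fluorescence intensity read. qHTS format.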

[17] = molecular target: Androgen receptor (Homo sapiens) (UniProt P10275); assay: qHTS assay to identify small molecule agonists of the androgen receptor (AR) signaling pathway (AID 743036; active = well fitted activation curve with a large enough effect in the signal ratio in the repeat runs, with a control signal flat, not every such curve was filed as active; the % refers to the signal ratio)
In short: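 Screening used 2,000 AR-bla HEK293 cells per well, treated 16 h at 37C with test compounds in DMSO alongside positive and DMSO-only controls; beta-lactamase activity was then read by LiveBLAzer B/G FRET fluorescence after 2 h at room temperature.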

[18] = molecular target: Androgen receptor (Homo sapiens) (UniProt P10275); assay: qHTS assay to identify small molecule agonists of the androgen receptor (AR) signaling pathway using the MDA cell line (AID 743040; also: nearly all actives have a fitted effect of over 20% in size)
In short: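 Luciferase read-out, ONE-Glo, 30 min RT. Cells: MDA-kb2 AR-luc, MMTV promoter with AR and GR response elements. Compound exposure 16 h, 37C, 0% CO2, after 5 h pre-incubation. qHTS agonist mode.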

[19] = molecular target: Androgen receptor (Homo sapiens) (UniProt P10275); assay: qHTS assay to identify small molecule antagonists of the androgen receptor (AR) signaling pathway using the MDA cell line (AID 743042; also: nearly all actives have a fitted effect of over 55% in size)
In short: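 MDA-kb2 breast carcinoma cells carrying MMTV-luciferase (AR/GR responsive) were co-treated with compounds and the agonist R1881 for 16 h at 37C. Inhibition read as ONE-Glo luminescence; CellTiter-Fluor fluorescence measured in parallel for cytotoxicity.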

Row | SMILES | Potency [1] | Potency [2] | Potency [3] | Potency [4] | Potency [5] | Potency [6] | Potency [7] | Potency [8] | Potency [9] | Potency [10] | Potency [11] | Potency [12] | Potency [13] | Potency [14] | Potency [15] | Potency (Aromatase (Homo sapiens)) | Potency [16] | Potency [17] | Potency [18] | Potency [19]
1 | CC(=O)N[C@@H](C=O)[C@H](O)[C@H](O)[C@@H](O)CO | inactive | inactive | inactive | inactive | inactive | inactive | inactive | inactive | inactive | inactive | inactive | inactive | inactive | inactive | inactive | inactive | – | – | – | –
2 | COC(=O)[C@H]1[C@H]2C[C@H]3c4[nH]c5ccccc5c4CCN3C[C@H]2CC[C@@H]1O | inactive | inactive | inactive | inactive | inactive | inactive | inactive | inactive | inactive | inactive | inactive | inactive | inactive | inactive | inactive | inactive | – | – | – | –
3 | O=C1C2CC3CC1CC(O)(C3)C2 | inactive | inactive | inactive | inactive | inactive | inactive | inactive | inactive | inactive | inactive | inactive | inactive | inactive | inactive | inactive | inactive | inactive | inactive | inactive | inactive
4 | C/C=C/C1=C(C(=O)O)N2C(=O)[C@@H](NC(=O)[C@H](N)c3ccc(O)cc3)[C@H]2SC1 | inactive | inactive | inactive | inactive | inactive | inactive | inactive | – | inactive | inactive | inactive | inactive | inactive | – | inactive | inactive | inactive | – | inactive | inactive
5 | CCN1CCCC1CNC(=O)c1cc(S(=O)(=O)CC)ccc1OC (centres undefined) | inactive | inactive | inactive | inactive | inactive | inactive | inactive | inactive | inactive | – | inactive | – | – | – | inactive | inactive | inactive | inactive | inactive | inactive
6 | C[C@@H]1C(=O)NC2=Nc3cccc(Cl)c3CN21 | inactive | inactive | inactive | inactive | inactive | inactive | inactive | inactive | inactive | – | inactive | – | – | – | inactive | inactive | inactive | inactive | inactive | inactive
7 | CC(C)(Oc1ccc(C2CCCc3ccccc32)cc1)C(=O)O (centres undefined) | inactive | inactive | inactive | inactive | inactive | inactive | – | inactive | inactive | inactive | inactive | inactive | 18800 nM (active) | inactive | inactive | inactive | inactive | inactive | inactive | inactive
8 | O=C(O)COc1ccccc1/C=N/NC(=O)c1ccncc1 | inactive | inactive | inactive | inactive | inactive | inactive | inactive | inactive | inactive | inactive | inactive | inactive | inactive | inactive | inactive | inactive | inactive | inactive | inactive | inactive
9 | CO/N=C(\C(=O)N[C@@H]1C(=O)N2C(C(=O)O)=C(C[N+]3(C)CCCC3)CS[C@H]12)c1csc(N)n1 | inactive | inactive | inactive | inactive | inactive | inactive | inactive | – | inactive | inactive | inactive | inactive | inactive | inactive | inactive | inactive | inactive | – | inactive | inactive
10 | CCc1ncnc2cc(OC)c(OC)cc12 | inactive | inactive | inactive | inactive | inactive | inactive | inactive | inactive | inactive | inactive | inactive | inactive | inactive | inactive | inactive | inactive | inactive | – | inactive | inactive
11 | C=C1[C@H](CO)[C@@H](O)C[C@@H]1n1cnc2c(=O)[nH]c(N)nc21 | inactive | 23.7 nM (active) | 23.7 nM (active) | 33.5 nM (active) | inactive | inactive | – | – | – | – | inactive | – | – | – | inactive | inactive | – | inactive | inactive | inactive
